Structures are written as SMILES. Screen size: about 140,000 compounds; about 2,100 (1.5%) were called active. For the sample, actives were picked, then their nearest neighbours and some compounds at random. Unmarked numbers belong to inactive results. Rule as the data show it: active = protection mostly above about 24% (no sharp cut-off); inactive = mostly below about 26%.

A short description of the assay: compounds protecting cells from measles virus cytopathic effect, primary screen, measles RdRp inhibitor project, single point, MLSMR library, absorbance (AID 841). To be noted: Measles virus-infected cells, CPE protection, at 4 µM, stronger effect = higher value. In general terms: Damage to the host cells serves as the signal in cytopathic effect assays.
Regarding `O=C(COC(=O)/C=C/c1nc2ccccc2s1)Nc1ccccc1Oc1ccccc1`, the protection (pct of control) is 1.41%.

`Cc1ccc(-n2ncc3c(Nc4cccc(C(=O)O)c4)ncnc32)cc1`: the protection (pct of control) was 7.56%.

As for `CC1=C(C(=O)Nc2cc(C)ccn2)C(c2cnn(C)c2)C2=C(CC(c3ccccc3)CC2=O)N1` (stereo unspecified), the protection (pct of control) is 4.9%.

As to `COc1ccc(/C=C/C(=O)OCC(=O)Nc2cccc(Oc3ccccc3)c2)c(OC)c1`, the protection (pct of control) is 22.7%.

`Cc1nnc(NC(=O)/C=C/c2ccco2)s1`: the protection (pct of control) is 22.5%.

Regarding `O=C(CN1CCCCC1)N1c2ccccc2Sc2ccc(C(F)(F)F)cc21`, the protection (pct of control) was 5.95%.

`O=C(Nc1ccccc1)N1CCN(Cc2ccccc2)CC1`: the protection (pct of control) was 65.6% (active).

On to `COCCOC(=O)c1c(C)oc2cc(Br)c(OCC(N)=O)cc12`, for which the protection (pct of control) is 16.4%.

Consider `CCOC(=O)C1=C(N)N(c2ccc(C)cc2)C2=C(C(=O)CCC2)C1c1cccs1` (stereo unspecified), for which the protection (pct of control) is 20.1%.

Consider `CCOC(=O)C1CCN(C(=O)/C=C/c2cc(OC)c(OC)c(OC)c2)CC1`, for which the protection (pct of control) is 18%.

`COc1ccc(C)cc1NC(=O)CCC(=O)Nc1nnc(C(F)(F)F)s1`: the protection (pct of control) was 11.8%.

`COc1ccccc1CC(=O)Nc1ccc([N+](=O)[O-])cc1OC`: the protection (pct of control) is 14.5%.

Turning to `C=CCn1c2ccccc2c2nnc(SCc3[nH]c(=O)[nH]c3C(=O)CCCCC(=O)OCC)nc21`, the protection (pct of control) is 14.8%.

As to `Cc1n[nH]c(=S)n1/N=C/c1ccc(Br)o1`, the protection (pct of control) is 7.57%.

For the compound `O=C(CN1CCOCC1)N1CCCc2c1c(=O)oc1ccc(OCc3ccccc3)cc21`, the protection (pct of control) is 20.5% (active).

For `Cc1c(NC(=S)NCc2ccc(F)cc2)cccc1[N+](=O)[O-]`, the protection (pct of control) is 18%.

Turning to `CCCCCOc1ccc(/C=C/C(=O)NCCc2nc3ccccc3[nH]2)cc1OC`, the protection (pct of control) is 1.18%.

In the case of `COc1ccc(Oc2c(Cl)cnn(-c3ccccc3)c2=O)cc1`, the protection (pct of control) is 42.2% (active).

As for `Cc1ccc(N(C(=O)C(F)(F)F)C(C(=O)NC2CCCCC2)c2ccncc2)cc1C` (stereo unspecified), the protection (pct of control) is 29.7%.

On to `Cc1ccc(C(=O)/C=C/c2c(C)nn(-c3ccccc3)c2Cl)cc1`, for which the protection (pct of control) was 60.1% (active).

Turning to `COc1ccc(Br)cc1C(=O)NC(=S)Nc1cc(-c2nc3ccccc3[nH]2)ccc1C`, the protection (pct of control) is 3.52%.

Take `O=C(CSc1nc2c(cnn2-c2ccc(F)cc2)c(=O)[nH]1)N1CCCCCC1`: the protection (pct of control) is 6.65%.

In the case of `CCCCC(=O)Nc1ccc2c(c1)OCCO2`, the protection (pct of control) is 11%.

As to `COCc1c(C(=O)N/N=C/C2CC=CCC2)nnn1-c1nonc1N` (stereo unspecified), the protection (pct of control) is 5.58%.

Take `COc1ccc(C(=O)ON=C2c3ccccc3-c3ccccc32)cc1OC`: the protection (pct of control) was 9.81%.

Turning to `O=C(N/N=C\c1ccc(Br)cc1)c1ccc(Cn2cccn2)o1`, the protection (pct of control) was 5.4%.

As for `COc1ccc(C(=O)Nc2sc(C)c(C)c2CN2CCOCC2)cc1`, the protection (pct of control) was 13.1%.

For `Cc1ccc(N=C2NC(=O)c3cccc([N+](=O)[O-])c32)cc1`, the protection (pct of control) is 8.24%.

In the case of `COc1cc(/C=C2/C(=O)ON=C2C)ccc1OCc1ccccc1F`, the protection (pct of control) was 6.29%.

For the compound `Cn1ncc2c(NNC(=O)Cc3cccc4ccccc34)ncnc21`, the protection (pct of control) is 26.4% (active).

Take `O=C(CSc1ccc(C(F)(F)F)cc1[N+](=O)[O-])NCCOc1ccccc1`: the protection (pct of control) was 16.6%.

Take `COc1ccc(C2CC(c3ccccc3)=NN2C(=O)c2ccc(Cl)c([N+](=O)[O-])c2)cc1` (stereo unspecified): the protection (pct of control) was 5.64%.

Consider `O=C(CCSCCc1ccccn1)Nc1nccs1`, for which the protection (pct of control) is 45.9% (active).

In the case of `Cn1cccc1C(=O)Nc1nccs1`, the protection (pct of control) was 0.78%.

For `CN(C)/N=C/c1cc(Cl)cc([N+](=O)[O-])c1O`, the protection (pct of control) was 21.7%.

Regarding `CCCC(C)C(=O)OCC(=O)Nc1c(Br)cc(C)cc1Br` (stereo unspecified), the protection (pct of control) was 5.66%.

For `O=C(O)c1ccc2c(c1)C(=O)N(NC(=O)c1ccc(O)cc1)C2=O`, the protection (pct of control) was 16.8%.

Consider `Cc1ccc(C)c(NC(=O)CSc2nnc(Cc3cccn3C)n2-c2ccc(F)cc2)c1`, for which the protection (pct of control) was 21.3%.

Take `CNC(=S)N/N=C/c1ccc(OCc2ccccc2)c(Br)c1`: the protection (pct of control) was 4.55%.

In the case of `CCOC(=O)NCc1ccc2c(c1)OCO2`, the protection (pct of control) is 22%.

`Cc1ccc(S(=O)(=O)N(NC2=NS(=O)(=O)c3ccccc32)C(=O)c2ccccc2)cc1`: the protection (pct of control) was 7.51%.

For the compound `Cn1c2c(c(=O)n(C)c1=O)[C@@H]1c3c(ccc4ccccc34)OC[C@@H]1CO2`, the protection (pct of control) was 38.9% (active).

Regarding `COc1cc(Cl)c(C)cc1NC(=O)CSc1nnc(-c2cccnc2)n1Cc1ccco1`, the protection (pct of control) was 6.16%.

As for `Cc1ccc(S(=O)(=O)NCC(=O)N(CC(=O)NC(C)(C)C)Cc2cccs2)cc1`, the protection (pct of control) is 32.1% (active).

Turning to `CCCCCOC(=O)NCCOC(=O)Nc1ccc(C(=O)OCC)cc1`, the protection (pct of control) was 3.01%.

Consider `COc1ccc(Cl)cc1C(=O)NCC#N`, for which the protection (pct of control) is 16.7%.

Turning to `O=C(Nc1ccn(Cc2ccccc2)n1)c1n[nH]c([N+](=O)[O-])c1Cl`, the protection (pct of control) is 4.93%.

Consider `Cc1ccc(-c2cc(N)on2)cc1`, for which the protection (pct of control) was 16.5%.

`O=C(CSc1nnc(-c2ccncc2)o1)NCc1ccc(Cl)cc1`: the protection (pct of control) is 5.59%.

Take `Cc1ccc(-c2csc(SCC(=O)Nc3cc(C)on3)n2)cc1`: the protection (pct of control) was 7.27%.

On to `CN1CCN(S(=O)(=O)c2ccc(NC(=O)c3ccco3)cc2)CC1`, for which the protection (pct of control) is 12.2%.

`CCn1cc(CNC(=O)c2cc([N+](=O)[O-])c(C)c([N+](=O)[O-])c2)cn1`: the protection (pct of control) was 3.52%.

For the compound `Cc1ccc(S(=O)(=O)Nc2nc(C)cc(N/N=C/c3ccc(O)cc3)n2)cc1`, the protection (pct of control) was 10.3%.

Regarding `CCOC(=O)Cc1csc(SCC(=O)NC(C)C23CC4CC(CC(C4)C2)C3)n1` (stereo unspecified), the protection (pct of control) was 4.07%.

For the compound `COC(=O)c1ccc(NCC(=O)c2ccccc2)cc1`, the protection (pct of control) was 2.68%.

Regarding `C=CCn1c(-c2ccc3[nH]c(C)c(C)c3c2)n[nH]c1=S`, the protection (pct of control) was 41.1% (active).

As to `COc1ccc(-n2c(C)nc3c(cnn3-c3ccccc3)c2=O)cc1`, the protection (pct of control) was 1.2%.

Take `Cc1cccc(NC(=O)COc2ccc(Br)cc2C)n1`: the protection (pct of control) is 6.52%.

For the compound `CC1(C)CC(=O)C2=C(C1)Nc1cc(C(=O)c3ccccc3)ccc1NC2c1ccccn1` (stereo unspecified), the protection (pct of control) is 2.11%.

Take `CCOc1ccc(S(=O)(=O)n2ccnc2)c2ccccc12`: the protection (pct of control) is 40.7% (active).

With `CNC(=S)N1CCN(c2ccccn2)CC1`, the protection (pct of control) was 3.85%.
